This is part of a sample that, as a whole, favours compounds with a hit. Of some 83,000 tested, about 20% had one in any assay.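 The endpoint reported here, percent growth, reads 100 for growth as untreated, 0 for no net growth and -100 for all cells dead.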 Values without a mark were called inactive. Calls of active or inactive are those of the source. Rule for the calls: active = growth percent below 10; inactive = the rest.
Tests used:
Assay in all cases: NCI-60 one-dose screen, 48 h (100 = growth as untreated, 0 = no growth, -100 = all killed)
Details in all cases: 10 µM unless noted
NCI-H23 lung = tested on: NCI-H23 lung
NCI-H226 lung = tested on: NCI-H226 lung
NCI-H322M lung = tested on: NCI-H322M lung
HOP-62 NSCLC = tested on: HOP-62 NSCLC
NCI-H460 lung = tested on: NCI-H460 lung
HOP-92 NSCLC = tested on: HOP-92 NSCLC
NCI-H522 lung = tested on: NCI-H522 lung
A549/ATCC NSCLC = tested on: A549/ATCC NSCLC
786-0 renal = tested on: 786-0 renal
COLO 205 colon = tested on: COLO 205 colon
DU-145 prostate = tested on: DU-145 prostate
K-562 leukemia = tested on: K-562 leukemia
MDA-MB-231 breast = tested on: MDA-MB-231 breast
RXF 393 renal = tested on: RXF 393 renal
SF-268 CNS = tested on: SF-268 CNS
SF-295 CNS = tested on: SF-295 CNS
SF-539 CNS = tested on: SF-539 CNS
M14 melanoma = tested on: M14 melanoma
MALME-3M melanoma = tested on: MALME-3M melanoma
UACC-257 melanoma = tested on: UACC-257 melanoma

Row | SMILES | growth (NCI-H23 lung) | growth (NCI-H226 lung) | growth (NCI-H322M lung) [%] | growth (HOP-62 NSCLC) | growth (NCI-H460 lung) | growth (HOP-92 NSCLC) | growth (NCI-H522 lung) | growth (A549/ATCC NSCLC) | growth (786-0 renal) | growth (COLO 205 colon) | growth (DU-145 prostate) | growth (K-562 leukemia) | growth (MDA-MB-231 breast) | growth (RXF 393 renal) | growth (SF-268 CNS) | growth (SF-295 CNS) | growth (SF-539 CNS) | growth (M14 melanoma) | growth (MALME-3M melanoma) [%] | growth (UACC-257 melanoma) [%]
1 | CCN(CC)Cc1cc(Nc2cc(C(F)(F)F)c(C#N)c3nc4ccccc4n23)ccc1O | 17.2% | 16.5% | 16.3 | 14% | 6.25% (active) | -30.2% (active) | -55.3% (active) | 6.97% (active) | 11.9% | -31.4% (active) | 25.1% | 11.3% | -8.6% (active) | 0.263% (active) | 26.7% | 5.79% (active) | 5.91% (active) | 24.3% |  | 
2 | O=C(Nc1ccc(C2=NCCCN2)cc1)c1ccc(C(=O)Nc2ccc(C3=NCCCN3)cc2)nc1 | 102% | 101% | 111 | 97.2% | 107% | 131% | 96.1% | 141% | 96.6% | 125% | 122% |  | 104% |  | 106% | 110% | 104% | 102% | 117 | 
3 | N#Cc1c(-c2ccc(C(F)(F)F)cc2)cc(NCC2CCS(=O)(=O)CC2)n2c1nc1ccccc12 | 88.8% | 93.7% | 100 | 86.4% | 96.8% | 80.9% | 64.5% | 77% | 84.6% | 96.6% | 106% | 90% | 56.2% | 72.6% | 82.4% | 88.2% | 82% | 99.2% |  | 
4 | CCc1nc2cc(/C=C/C(=O)NO)ccc2c(=O)n1CCc1ccc(F)cc1 | 1.11% (active) | 20.3% | 18.6 | -11.8% (active) | 4.24% (active) | -4.03% (active) | 3.72% (active) | 7.13% (active) | -23% (active) | -35.7% (active) | -5.02% (active) | 4.68% (active) | -6.12% (active) | -29.5% (active) | 9.29% (active) | 10.4% | 4.06% (active) | 6.79% (active) |  | 
5 | COc1cc(NC2CCC(=O)N2c2ccc(Cl)cc2Cl)cc(OC)c1OC (stereo not given) | 99.4% |  | 97.3 | 103% | 102% | 83.1% | 99.9% | 99.4% | 103% | 97.7% | 103% | 106% | 111% | 120% | 98.7% | 101% | 101% | 94.9% | 93.3 | 99.1
6 | CCN(CC)CCCC(C)Nc1cc(-c2ccc(C(F)(F)F)cc2)c(C#N)c2nc3ccccc3n12 (stereo not given) | 18.6% | -39.6% (active) | 38.9 | 6.94% (active) | -18.8% (active) | 68.8% | 13.1% | 17.1% | -83.3% (active) | -44.6% (active) | 7.4% (active) | -46.1% (active) | -38% (active) | -75.7% (active) | 14.6% | -25.9% (active) | -75.1% (active) | -69.6% (active) |  | 
7 | O=C(NCCO)Nc1ccc(-c2nc(N3CCOCC3)c3cccn3n2)cc1 | 18.2% | 6.97% (active) | 18 | -0.0166% (active) | 8.21% (active) | -21.4% (active) | 10.1% | 2.7% (active) | -5.56% (active) | -7.82% (active) | 11.4% | 34.4% | 4.2% (active) | -33.9% (active) | 11.1% | -23.3% (active) | 0.904% (active) | 6.09% (active) |  | 
8 | O=CC(OC(=O)c1ccccc1)C(OC(=O)c1ccccc1)C(COC(c1ccccc1)(c1ccccc1)c1ccccc1)OC(=O)c1ccccc1 (stereo not given) | 51.3% | 76.4% | 97.1 | 99.8% | 89.2% | -54.6% (active) | 40.4% | 97.5% |  | 57.2% | 86% |  | 48.4% |  | 38.5% | 93.5% | 76.5% | 53.4% | 67.9 | 
9 | COc1cnc2c(c1)C(=O)c1c-2n(CCCN2CCOCC2)c(=O)c2cc(Cl)ccc12 | 20.6% | 20.6% | 31.3 | 4.59% (active) | 3.15% (active) | 70.4% | 24.3% | 34.9% | -0.608% (active) | 9.49% (active) | 17.8% | 27.5% | 64.1% | 1.67% (active) | 29.1% | 8.59% (active) | 6.36% (active) | 11.9% |  | 

— PubChem BioAssay (NCI)
